Only a selection was taken, and hits are over-represented in it overall.
Pf Dd2 inh – Plasmodium falciparum Dd2 growth inhibition | P. falciparum Dd2 growth, SYBR Green, 72 h | Potency, µM (highest dose often 28.9 µM), for inactives: at the highest dose activity, negative = inhibition, hits mostly inhibitors | actives 4.3% (n = 120,000); active means well fitted inhibition curve with a large enough effect;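 further: plate controls were DMSO vehicle for no effect and reference drug for full effect; nearly all actives have a fitted effect of over 65% in size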
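Readout: SYBR Green fluorescence, 485 nm excitation, 535 nm emission, after ~16 h lysis at 37C. Before that, Dd2-infected red cells (2.5% hematocrit) grew 72 h with compound, 29 uM top final concentration.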
Numbers without * were called inactive; i = inactive; [ ] = another dose, or the depositor's remark. Potency means the concentration at half of the fitted maximal effect.

SMILES	Pf Dd2 inh
Cc1noc([C@@H]2CN(C(=O)CC(C)(C)C)C[C@H]2CO)n1	1%
CC(=O)Nc1ccc(CN2CCC3(CC2)COc2ccccc2NC3=O)cc1	-23%
COCCCNC(=O)c1cc2c(-c3cccc(OC)c3)nn(C)c2s1	i
c1ccc(Nc2ncc(-c3ccccc3)c3c2OCC3)cc1	22µM*
Cc1ncsc1CN1C(=O)CO[C@H](c2ccc(NC(=O)C3CCC3)cc2)[C@H]1CO	-4%[44.1 µM]
CCOC(=O)c1cc(-c2ccccc2)n(CCCC(=O)Nc2cccc(C)c2)c1C	i
COCCN1C(=O)[C@@H]2C[C@@H](CN2C2CCCC2)Oc2ccccc21	-30%[44.1 µM]
O=C1Nc2ccccc2CC12CCN2Cc1ccc(OC(F)(F)F)cc1 (stereo not given)	-20%
CCOCc1nc(C2CCCN(C(=O)Cc3cccc(C)c3)C2)no1 (stereo not given)	20%
CC(=O)N(C)Cc1cccn1C	-16%[76.6 µM]
Cc1noc(C)c1Cc1ccc(C(=O)NC2CCc3n[nH]c(=O)n3CC2)o1 (stereo not given)	2%
Cc1cc(Br)cc2c1N(Cc1ccccc1OC(C)C)C(=O)C2=O	11µM*
Cc1ccc(-n2ncc(C(=O)NCCc3ccccc3)c2C2CCN(C(=O)OC(C)(C)C)CC2)c(C)c1	10µM*
CCCn1c(CCC(=O)Nc2cccc(CC)c2)nc2cccnc21	-7%
COC1C(=O)N(c2cccc(F)c2)C12CCN(C(=O)CC1CCN(C(C)=O)CC1)CC2 (stereo not given)	-7%
O=C(C[C@@H]1CCNC[C@@H]1Cc1cc(-c2ccccc2)on1)NC1CC1	11%[44.1 µM]
Cc1cccc(C)c1-c1nc(C(=O)NC(C)C)n2ccccc12	13µM*
COc1ccccc1-c1nc2c(c(SCC(=O)Nc3c(C)cc(C)cc3C)n1)Cc1c(CO)cnc(C)c1O2	-16%
Clc1ccc(Nc2cnc3ccc(-c4ccccc4)nn23)nc1	i
COc1ccc(-c2cc(C[C@H]3CNCC[C@H]3CC(=O)O)no2)cc1	-16%[44.1 µM]
CN1CC(=O)N(C2CCCNCC2)Cc2c(NCCN3CCOCC3)ncnc21 (stereo not given)	i
COC[C@@H]1CN(C(=O)c2c(C)noc2C)C[C@H]1c1ccncc1	34%
CCCN1C(=O)CC[C@H]2CN(C(=O)c3cnc(C4CC4)[nH]c3=O)CC[C@H]21	11%
CC(C)c1ccc(NC(=O)N[C@H]2CO[C@H]3[C@@H]2OC[C@H]3O)cc1	7%[44.1 µM]
COc1ccc2c(c1)c(=O)c(C(=O)c1ccc(Cl)cc1)cn2CC(=O)Nc1ccc2c(c1)OCCO2	11µM*
SMILES	Pf Dd2 inh
Cc1ccc(CNC(=O)C2CCN(C(=O)c3nnn4cc(C)[nH]c(=O)c34)CC2)cc1	i
Cc1cccc(NC(=O)C2Cn3cccc3C(=O)N2)c1 (stereo not given)	2%
O=C(c1ccncc1)N1CC[C@H](c2nnc(-c3ccccc3)o2)C1	2%[44.1 µM]
O=C(NCC1CC1)c1ccc(N2CC3CC(C2)[C@H]2CCCC(=O)N2C3)nc1 (stereo not given in full)	i
CN(CC1CCOCC1)C(=O)c1ccc(F)cc1Cl	i
Cc1ccc(CN2CCSc3ccc(C(=O)N4CCN(c5ccc(Cl)cc5)CC4)cc32)cc1	8.9µM*
OC1CC(c2cc(NCCc3nc(Cc4ccccc4)no3)ncn2)C1 (stereo not given)	9%
COc1ccc(N2CCN(C(=O)CSc3nc(-c4ccc(C(C)C)cc4)no3)CC2)cc1	0.28µM*
O=C(C1CCCC1)N1CCC2(CC1)C(=O)NCN2Cc1ccc(Cl)cc1	i
Cc1ncsc1CCCNc1nc(-c2ccccn2)nc2c1CCNCC2	i
CC(=O)N1CC2(CCCCN2C2COC2)Cc2ccccc21 (stereo not given)	9%
CN1C[C@H](O)C[C@H]1c1nnc2n1CCN(C(=O)c1ccsc1)CC2	25%
O=C(NCc1cccnc1)c1c(OCC2CC2)cc(=O)n2c1CCCCC2	-10%
COc1ccccc1Cn1ccn(CC(=O)Nc2c(C)cc(C)cc2C)c(=O)c1=O	10%
CCNC(=O)N1CCCC1c1noc(CCC(=O)NCCC(C)C)n1 (stereo not given)	16%
Cn1cc([C@@H](NC(=O)CN2CCOc3ccccc3C2)C2CC(O)C2)cn1 (stereo not given in full)	2%
COc1ccc2c(c1)c(=O)c(C(=O)c1ccc(Cl)cc1)cn2CC(=O)Nc1ccc2c(c1)OCO2	6%
O=C(c1ccc2c(c1)N(Cc1ccccc1F)C(=O)c1ccccc1S2(=O)=O)N1CCCCCC1	i
CC(C)c1ccc(CNC(=O)c2cc3n(n2)CC(c2ccc(Cl)cc2)OC3)cc1 (stereo not given)	-19%
COc1ccccc1NC(=O)c1sc2cccc(Cl)c2c1Cl	42%
O=C(c1cc(C2CC2)[nH]n1)N1C[C@@H](CO)[C@H](c2ccccn2)C1	i
CCN1c2cc(C(=O)Nc3cccc(C)c3)ccc2C(=O)N2CCCCCC21 (stereo not given)	-15%
Cc1ccncc1C(=O)N1CCC(N2C(=O)C(OCC3CC3)C23CCOCC3)CC1 (stereo not given)	-20%
C[C@@H](NC(=O)C1CCCCC1)c1onc(-c2ccc(F)cc2)c1C(=O)O	10%[44.1 µM]
CCCCN1C(=O)[C@@H]2C[C@@H](O)CN2C2(CN(Cc3ccc(OC)cc3)C2)C1=O	-28%[44.1 µM]
SMILES	Pf Dd2 inh
COc1cccc(CNC(=O)Cn2nc3n(c2=O)CCCCC3)c1OC	3%
N#Cc1ccc(CN2CC3(C2)NC(=O)c2ccccc2O3)cc1	i
CC(C)N1CCN(C2CCOC3(CCN(S(=O)(=O)c4ccccc4)CC3)C2)CC1 (stereo not given)	i
CCN(CC)CC(C)CNC(=O)c1cc(-c2ccc(Br)s2)nc2ccccc12 (stereo not given)	11µM*
COc1ccc(NC(=O)c2c(C)oc3ccc(O)c(CN4CCCCCC4)c23)cc1Cl	0.35µM*
Cc1ccc(NC(=O)Cn2c(N(C)Cc3ccccc3)nc(C)cc2=O)c(C)c1	i
COc1ccc(Cl)cc1NC(=O)Cn1c(N2CCN(c3ccccc3)CC2)nc(C)cc1=O	7.9µM*
CC(C)(C)c1ccc(-c2cc(C[C@H]3CNCC[C@H]3CC(=O)N3CCC(n4c(=O)[nH]c5ccccc54)CC3)no2)cc1	6.3µM*
CCn1nccc1C(=O)NCC(=O)N1CCCCCNC(=O)CC1c1ccccc1 (stereo not given)	-14%
O=C(Nc1onc2c1CCCC2)c1ccccc1	-6%
COc1ccc(-c2nnc3n2CCN(C(=O)c2ccc(F)cc2)C3)cc1	-2%
O=C(N[C@H]1CCN2C(=O)c3cc(-c4cccs4)ccc3NC(=O)[C@H]12)c1cccs1	i
COc1ccc(-c2nc3c(c(-c4ccccc4)n2)CN(C(C)=O)CC3)cc1	i
COc1ccc(CN2C(=O)CO[C@H]3CN(CC4CC4)C[C@H]32)cc1	i
COc1ccc(CC(=O)N2CCN(c3cc(-c4ccccc4)[nH]n3)CC2)cc1OC	4%
CC(C)(C)C1CCc2nc(NC(=O)Cc3ccc(Cl)cc3)sc2C1 (stereo not given)	10µM*
O=C(c1cncc(Br)c1)N1CCC(c2nc(C3CCOCC3)no2)CC1	i
O=C(NC1CCN(c2cc(-c3cccs3)[nH]n2)C1)c1ccc(Br)o1 (stereo not given)	i
CCOC(=O)c1cnc2c(ccc3ccccc32)c1Nc1ccc(OCC)cc1	18%
